Drawing on PubChem BioAssay, this text covers composite z-score and z-score for five compounds.

Assay [1] can be described thus: small molecules captured by biotinylated probe aFSTL3 – biochemical, small-molecule microarray, fluorescence 635/667, stem cell growth factor project, primary screen (AID 1064).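 Further: measures binding of the biotinylated anti-FSTL3 antibody to printed compounds.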 Conditions: higher = more signal.
A short description of assay [2]: binders from COS7 lysate, DM2A8 probe, primary screen, torsin A project, cell lysate, small-molecule microarray, fluorescence 635/667 (AID 1065). Conditions: higher = more signal, COS7 lysate expressing mutant human TOR1A.
Assay [3] in a line: small molecules captured by biotinylated probe aFGF2 – biochemical, small-molecule microarray, fluorescence 635/667, stem cell growth factor project, primary screen (AID 1067).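 Further: measures binding of biotinylated aFGF2 protein to printed compounds on slides; z-score merges feature fluorescence and signal-to-noise across triplicate slides.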 Conditions: higher = more signal.
Assay [4] can be described thus: small molecules captured by biotinylated probe aFGF10 – biochemical, small-molecule microarray, fluorescence 635/667, stem cell growth factor project, primary screen (AID 1071).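 Further: score merges 667 nm spot intensity and signal to noise from triplicate slides.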 As to conditions: higher = more signal.
Assay [5] concerns the target Neurogenic locus notch homolog protein 2 (Homo sapiens) (UniProt Q04721). Briefly: small molecules binding Notch2 protein – biochemical, small-molecule microarray, 635 nm fluorescence, stem cell growth factors, primary screen (AID 1073). As to conditions: higher = more signal.
Assay [6] deals with Pro-neuregulin-1, membrane-bound isoform (Homo sapiens) (UniProt Q02297). The assay can be described thus: small molecules binding neuregulin-1 protein – biochemical, small-molecule microarray, fluorescence 635/667, psychiatric disease protein project, primary screen (AID 1075).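 Further: score combines 667 nm spot fluorescence with signal to noise.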 Conditions: NRG1 binding, 635 nm fluorescence, higher = more signal.
Pro-neuregulin-1, membrane-bound isoform (Homo sapiens), sequence (Q02297 whole entry, looked up, the tested form may be a part, canonical isoform): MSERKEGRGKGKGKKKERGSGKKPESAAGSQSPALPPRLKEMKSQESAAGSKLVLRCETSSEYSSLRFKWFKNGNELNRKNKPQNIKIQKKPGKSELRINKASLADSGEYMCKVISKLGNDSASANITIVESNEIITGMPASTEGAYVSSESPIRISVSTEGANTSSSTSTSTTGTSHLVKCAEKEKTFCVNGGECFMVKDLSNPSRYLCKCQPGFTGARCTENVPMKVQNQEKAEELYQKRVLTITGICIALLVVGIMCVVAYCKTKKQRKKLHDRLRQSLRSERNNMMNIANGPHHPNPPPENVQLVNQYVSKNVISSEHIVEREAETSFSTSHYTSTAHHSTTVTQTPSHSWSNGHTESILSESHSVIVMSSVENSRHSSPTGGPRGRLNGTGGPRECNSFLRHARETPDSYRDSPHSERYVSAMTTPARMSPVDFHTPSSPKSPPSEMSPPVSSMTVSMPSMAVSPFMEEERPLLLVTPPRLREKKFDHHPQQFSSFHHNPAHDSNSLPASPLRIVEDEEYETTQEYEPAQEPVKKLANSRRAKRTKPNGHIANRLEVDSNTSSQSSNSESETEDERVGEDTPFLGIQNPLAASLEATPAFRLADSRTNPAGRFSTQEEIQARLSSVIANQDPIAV
Assay [7] concerns Neuregulin-1 EGF-like domain. The assay can be described thus: small molecules binding NRG1 EGF domain – biochemical, small-molecule microarray, 635 nm fluorescence, primary screen (AID 1081).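 Further: binding of the protein to compounds printed on small-molecule microarray slides.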 Conditions: higher = more signal.
The nature of assay [8]: FRG1 expression reporter modulators in myotubes – cell-based, C2C12 myotubes, firefly/Renilla luciferase, luminescence, FRG1 inhibition for FSHD, primary screen (AID 1084). As to conditions: FRG1 promoter luciferase, higher = more signal, called active from +8 up or from −8 down.
A short description of assay [9]: small molecules captured by biotinylated probe aFST – biochemical, small-molecule microarray, fluorescence 635/667, stem cell growth factor project, primary screen (AID 1086).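 Further: score merges 667 nm fluorescence with signal-to-noise of each printed compound spot.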 As to conditions: higher = more signal.
The nature of assay [10]: binders of probe aHhip on microarray, primary screen, stem cell growth factor project, biochemical, small-molecule microarray, fluorescence 635/667 (AID 1087).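 Further: score merges spot fluorescence at 667nm with spot signal to noise ratio.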 Conditions: higher = more signal.
Assay [11] has as its system PRMT1 (protein arginine N-methyltransferase 1). Briefly: small molecules binding arginine methyltransferase PRMT1 – biochemical, small-molecule microarray, 635 nm fluorescence, primary screen (AID 1088).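 Further: binding of Prmt1 protein to compounds spotted on small-molecule microarray slides.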 As to conditions: higher = more signal.
Assay [12] is described as follows: growth effects on S. cerevisiae YJM789 – YJM789 clinical isolate, OD600, 24 h, basal, primary screen (AID 1089).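 Further: growth of clinical yeast isolate S. cerevisiae YJM 789 seeded 1000 cells per well; test concentration not given here.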 As to conditions: higher = more signal, called active from +8 up or from −8 down.
Assay [13] is described as follows: S. pombe growth modifiers, basal conditions – strain 972, OD600, 24 h, no modulator, primary screen (AID 1090).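 Further: basal condition with compound alone and no growth modifier present; test concentration not given here.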 As to conditions: S. pombe 972 growth, higher = more signal, called active from +8 up or from −8 down.
A short description of assay [14]: budding yeast growth modifiers under rapamycin – strain BY4716, OD600, 96 h, primary screen (AID 1091). Further: test concentration not given here. Conditions: S. cerevisiae BY4716 + rapamycin, higher = more signal, called active from +8 up or from −8 down.
Assay [15] addresses Torsin-1A-interacting protein 2 (Homo sapiens) (UniProt Q8NFQ8). Briefly: small molecules binding lysate-expressed LULL1 – cell lysate, human LULL1 lysate, 635/667 nm fluorescence, primary screen (AID 1092).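 Further: probe is lysate of COS7 cells overexpressing human LULL1; score merges per-feature 667 nm fluorescence with signal-to-noise.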 Conditions: small-molecule microarray, hLULL1 lysate binding, 635 nm fluorescence; higher = more signal.
Assay [16] can be described thus: optical density change of DRC41 E. coli – strain DRC41, OD650, 24 h, E. coli filamentation project, primary screen (AID 1093).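 Further: MC1000 strain lacking acrAB efflux and sulA so SOS filamentation is blocked; test concentration not given here.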 Conditions: E. coli DRC41 growth, higher = more signal, called active from +8 up or from −8 down.
Assay [17] is described as follows: probe aLefty2 binding to arrayed compounds – biochemical, biotinylated probe, 635/667 nm fluorescence, primary screen (AID 1094).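 Further: score merges spot fluorescence near 667 nm with spot signal-to-noise ratio.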 Conditions: small-molecule microarray, higher = more signal.
Assay [18] has as its system Noggin (protein binding on small-molecule microarray). Briefly: small molecules binding Noggin protein – biochemical, 635/667 nm fluorescence, primary screen (AID 1095).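 Further: score merges 667 nm feature fluorescence with signal to noise over triplicate slides.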 Conditions: 635 nm fluorescence, higher = more signal.
Assay [19] concerns the target Neurogenic locus notch homolog protein 3 (Homo sapiens) (UniProt Q9UM47). The assay can be described thus: small molecules binding NOTCH3 protein – biochemical, 635/667 nm fluorescence, primary screen (AID 1096). As to conditions: small-molecule microarray, 635 nm fluorescence, higher = more signal.
Assay [20] is described as follows: probe aEGFR binding to arrayed compounds – biochemical, biotinylated probe, 635/667 nm fluorescence, primary screen (AID 1097).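 Further: probe is a biotinylated anti-EGFR antibody binding compounds printed on slides; score combines fluorescence near 667 nm and signal to noise of each spot.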 Conditions: small-molecule microarray, higher = more signal.

Structures are written as SMILES. Activity calls are given as the source filed them.

Torsin-1A-interacting protein 2 (Homo sapiens), sequence (Q8NFQ8 whole entry, looked up): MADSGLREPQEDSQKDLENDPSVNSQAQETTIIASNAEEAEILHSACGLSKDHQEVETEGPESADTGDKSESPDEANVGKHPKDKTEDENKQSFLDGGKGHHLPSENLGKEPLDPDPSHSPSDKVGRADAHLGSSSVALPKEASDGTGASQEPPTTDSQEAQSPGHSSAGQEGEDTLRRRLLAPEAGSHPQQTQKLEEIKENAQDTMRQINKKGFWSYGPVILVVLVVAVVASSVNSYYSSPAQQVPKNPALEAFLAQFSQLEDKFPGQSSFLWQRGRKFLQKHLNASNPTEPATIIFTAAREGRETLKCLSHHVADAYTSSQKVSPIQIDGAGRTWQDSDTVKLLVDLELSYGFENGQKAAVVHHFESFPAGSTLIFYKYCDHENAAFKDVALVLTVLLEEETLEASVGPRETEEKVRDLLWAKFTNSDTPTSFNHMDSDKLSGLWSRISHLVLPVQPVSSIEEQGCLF
Neurogenic locus notch homolog protein 2 (Homo sapiens), sequence (Q04721 whole entry, looked up, canonical isoform): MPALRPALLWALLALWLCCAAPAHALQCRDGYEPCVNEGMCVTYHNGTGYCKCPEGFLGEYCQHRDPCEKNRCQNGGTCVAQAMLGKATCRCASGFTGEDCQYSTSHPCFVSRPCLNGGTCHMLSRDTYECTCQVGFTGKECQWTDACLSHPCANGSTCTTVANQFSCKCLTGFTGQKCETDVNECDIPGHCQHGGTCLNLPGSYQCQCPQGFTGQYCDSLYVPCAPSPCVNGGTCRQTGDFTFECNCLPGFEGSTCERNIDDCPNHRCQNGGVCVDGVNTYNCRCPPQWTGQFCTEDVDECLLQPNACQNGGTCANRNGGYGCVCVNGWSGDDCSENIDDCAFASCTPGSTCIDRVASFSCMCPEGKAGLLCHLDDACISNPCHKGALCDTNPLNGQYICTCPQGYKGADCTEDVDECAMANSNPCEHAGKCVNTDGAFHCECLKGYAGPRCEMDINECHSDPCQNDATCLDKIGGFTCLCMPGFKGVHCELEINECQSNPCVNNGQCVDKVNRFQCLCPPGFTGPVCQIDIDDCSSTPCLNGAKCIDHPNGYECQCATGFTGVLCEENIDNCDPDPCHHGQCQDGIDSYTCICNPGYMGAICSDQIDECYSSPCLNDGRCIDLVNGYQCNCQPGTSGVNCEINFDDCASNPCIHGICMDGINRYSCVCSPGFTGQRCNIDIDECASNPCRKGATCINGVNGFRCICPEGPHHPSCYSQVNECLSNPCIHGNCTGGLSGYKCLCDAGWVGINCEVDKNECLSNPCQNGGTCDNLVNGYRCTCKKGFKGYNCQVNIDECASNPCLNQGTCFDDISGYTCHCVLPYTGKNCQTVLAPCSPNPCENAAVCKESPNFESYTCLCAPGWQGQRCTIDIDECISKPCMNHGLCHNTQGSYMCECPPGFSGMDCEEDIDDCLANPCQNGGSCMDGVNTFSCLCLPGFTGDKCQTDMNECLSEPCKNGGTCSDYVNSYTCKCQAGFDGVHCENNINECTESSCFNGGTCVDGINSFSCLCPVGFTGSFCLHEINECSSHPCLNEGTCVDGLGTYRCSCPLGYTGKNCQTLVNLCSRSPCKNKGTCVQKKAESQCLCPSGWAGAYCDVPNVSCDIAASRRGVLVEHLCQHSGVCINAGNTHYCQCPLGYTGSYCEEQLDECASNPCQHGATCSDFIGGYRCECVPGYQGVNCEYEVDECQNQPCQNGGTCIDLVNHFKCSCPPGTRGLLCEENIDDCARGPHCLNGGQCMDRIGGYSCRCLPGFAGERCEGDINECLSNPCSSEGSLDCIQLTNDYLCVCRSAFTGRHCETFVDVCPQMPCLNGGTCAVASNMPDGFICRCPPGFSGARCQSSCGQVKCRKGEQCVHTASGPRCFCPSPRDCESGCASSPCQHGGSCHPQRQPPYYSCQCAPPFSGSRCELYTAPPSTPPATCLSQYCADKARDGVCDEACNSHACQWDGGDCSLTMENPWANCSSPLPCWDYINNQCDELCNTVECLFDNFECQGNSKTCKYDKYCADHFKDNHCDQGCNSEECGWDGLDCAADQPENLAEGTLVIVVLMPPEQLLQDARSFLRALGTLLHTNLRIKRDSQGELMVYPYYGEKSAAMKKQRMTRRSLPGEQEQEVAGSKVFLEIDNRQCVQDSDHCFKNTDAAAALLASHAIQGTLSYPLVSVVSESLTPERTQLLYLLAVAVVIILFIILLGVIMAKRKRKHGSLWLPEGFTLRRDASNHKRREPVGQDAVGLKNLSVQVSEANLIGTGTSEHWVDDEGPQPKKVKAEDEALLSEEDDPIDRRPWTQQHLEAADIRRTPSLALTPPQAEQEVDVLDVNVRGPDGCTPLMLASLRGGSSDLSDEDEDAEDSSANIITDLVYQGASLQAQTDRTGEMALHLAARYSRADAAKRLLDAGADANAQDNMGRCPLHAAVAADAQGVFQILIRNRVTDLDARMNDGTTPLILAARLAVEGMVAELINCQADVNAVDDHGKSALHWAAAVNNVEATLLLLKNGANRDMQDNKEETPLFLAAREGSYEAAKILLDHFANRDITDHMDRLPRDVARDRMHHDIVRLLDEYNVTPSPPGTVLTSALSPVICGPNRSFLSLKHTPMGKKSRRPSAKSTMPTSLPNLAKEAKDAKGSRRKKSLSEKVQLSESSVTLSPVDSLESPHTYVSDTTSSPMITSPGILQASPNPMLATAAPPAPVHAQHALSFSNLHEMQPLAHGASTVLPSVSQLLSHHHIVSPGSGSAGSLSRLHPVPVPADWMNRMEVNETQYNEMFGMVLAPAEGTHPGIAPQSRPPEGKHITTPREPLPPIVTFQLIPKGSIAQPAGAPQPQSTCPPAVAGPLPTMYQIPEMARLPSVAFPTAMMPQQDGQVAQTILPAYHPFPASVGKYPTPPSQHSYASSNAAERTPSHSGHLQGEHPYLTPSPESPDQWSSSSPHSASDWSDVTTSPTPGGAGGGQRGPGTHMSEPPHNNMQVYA

On to `CC(C)C(=O)N[C@H]1CCCN1C(=O)C=Cc1ccccc1`, for which the composite z-score in assay [1] was -0.174; in [2] it was 0.253; in [3], -0.0212; in assay [4], 0.803; in [5] it was 0.74; in assay [6], -0.219. Besides, the composite z-score in [7] is 0.72; in assay [9], 0.214; in [10] it was -0.0319; in assay [11] it was 0.876; in assay [15], 0.0445; in assay [17], -0.0022. Also, the composite z-score in assay [18] amounted to 1.13; in assay [19], 0.826; in [20], 0.125. In addition, the z-score was -0.302 (inactive) in [8]; 0.624 (inactive) in assay [12]; 0.495 (inactive) in assay [13]; 1.02 (inactive) in [14]; 0.267 (inactive) in assay [16].
Turning to `COC(=O)[C@H](C)NC(=O)CCC1CC(OC(=O)NCc2cccc3ccccc23)CC2(CCCC(COC(=O)NCCC(C)C)O2)O1` (stereo not given in full), the composite z-score is -0.478 in assay [1]; 0.151 in assay [2]; -0.167 in assay [3]; 0.0257 in assay [4]; 0.0502 in assay [5]; 0.543 in assay [6]. The composite z-score is 1.02 in [7]; 0.0638 in assay [9]; -0.264 in assay [10]; 0.651 in assay [11]; 1.84 in assay [15]; -0.205 in [17]. Further, the composite z-score is 0.352 in [18], 0.504 in assay [19] and -0.112 in assay [20]. In addition, the z-score in assay [8] is 1.5 (inactive); in assay [12], -0.518 (inactive); in assay [13], -1.07 (inactive); in assay [14], -0.642 (inactive); in assay [16] it was 0.384 (inactive).
In the case of `COc1ccc(COC(=O)NN=C2C[C@@H](O)[C@@H](O)[C@@H]3[C@@H]4C(=O)N([C@@H](C)c5ccccc5)C(=O)[C@@H]4CC[C@H]23)cc1`, the composite z-score is 1.87 in [1]; 0.287 in assay [2]; -0.0614 in assay [3]; -0.129 in [4]; -0.249 in [5]; -0.413 in [6]. The composite z-score in assay [7] was -0.592; in [9], 0.951; in assay [10], -0.226; in assay [11], -0.517; in assay [15] it was 0.621; in assay [17], 0.484. The values for the composite z-score in [18], in [19] and in [20] were -0.245, -0.184 and -0.137, respectively. Moreover, the z-score in assay [8] is -0.797 (inactive); in assay [12] it was -0.21 (inactive); in assay [13] it was -0.0145 (inactive); in assay [14] it was -0.556 (inactive); in assay [16] it was 0.92 (inactive).
On to `CCOC(=O)[C@H](Cc1ccccc1)NC(=O)CCC1CC(OC(=O)NCc2ccc3c(c2)OCO3)CC2(CCCC(COC(=O)NCCOc3ccccc3)O2)O1` (stereo not given in full), for which the composite z-score in assay [1] is -0.288; in [2], 0.474; in assay [3] it was -0.051; in [4], 0.378; in [5] it was 0.896; in [6], 0.833. Moreover, the composite z-score in [7] is 1.08; in [9], 0.672; in assay [10] it was -0.0994; in assay [11], 1.48; in assay [15], 1.31; in assay [17] it was -0.0446. Besides, the composite z-score was 0.484 in [18], 1.12 in [19] and 0.0436 in assay [20]. Moreover, the z-score was 1.17 (inactive) in assay [8]; 0.0339 (inactive) in assay [12]; 0.486 (inactive) in assay [13]; 0.576 (inactive) in assay [14]; 0.196 (inactive) in [16].
As for `C#CCCCON=C1C[C@@H](O)[C@@H](O)[C@@H]2[C@@H]3C(=O)N(C4CCCCC4)C(=O)[C@@H]3CC[C@@H]12`, the composite z-score in assay [1] was 0.835; in [2], 0.0616; in assay [3], -0.115; in [4], -0.0372; in assay [5], 0.766; in assay [6], 0.846. In addition, the composite z-score in [7] is 0.565; in assay [9], -0.0386; in [10], 0.312; in assay [11] it was 0.335; in assay [15] it was 1.01; in assay [17], -0.118. Moreover, the composite z-score is 0.454 in [18], 0.358 in assay [19] and -0.0409 in assay [20]. The z-score in assay [8] is 0.287 (inactive); in [12], -1.83 (inactive); in assay [13] it was -1.61 (inactive); in assay [14] it was -1.07 (inactive); in [16], 0.862 (inactive).
